Source: PubChem BioAssay
3CLpro inhibitor – SARS-CoV 3CLpro protease inhibition | P0C6X7 | recombinant SARS-CoV 3CLpro, quenched FRET peptide cleavage | inhibition, % at 6 µM | actives 0.14% (n = 290,000); in the data active = inhibition above about 12%
BJeLR lethal – BJeLR cell viability loss | BJeLR (HRASV12) viability, CellTiter-Glo ATP luminescence, 48 h | actives 0.17% (n = 300,000) | AID 1554 | inhibition, % (no concentration beside the values); in the data active = inhibition above about 50%
MazEF act – increases E. coli MazEF RNase cleavage of RNA. actives 0.32% (n = 350,000). P0AE70. FAM/BHQ RNA-DNA oligo cleavage fluorescence, 5 h. activation, % at 20 µM. AID 504720; in the data active = activation above about 50%
Target sequence (P0AE70 whole entry, looked up): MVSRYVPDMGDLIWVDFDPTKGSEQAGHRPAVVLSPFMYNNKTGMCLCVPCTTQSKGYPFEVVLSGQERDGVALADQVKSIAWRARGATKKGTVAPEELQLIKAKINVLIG
CCHF vOTU inh-1 – blocks the CCHF virus ovarian tumor domain protease; inhibition, % at 11.5 µM; CCHFV vOTU protease, Pep-AMC fluorescence; actives 0.55% (n = 370,000)
VHR inh abs – DUSP3 (human) phosphatase inhibition. P51452. recombinant VHR phosphatase, pNPP absorbance. inhibition, % at 13.3 µM. actives 0.52% (n = 290,000). AID 1654; in the data active = inhibition above about 50%
Target sequence (P51452 whole entry, looked up): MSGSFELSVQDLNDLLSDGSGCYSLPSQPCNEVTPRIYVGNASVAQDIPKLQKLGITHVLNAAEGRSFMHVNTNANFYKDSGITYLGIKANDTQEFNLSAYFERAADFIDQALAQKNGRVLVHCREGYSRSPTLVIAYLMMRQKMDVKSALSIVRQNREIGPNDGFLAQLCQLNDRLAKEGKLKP
CCHF vOTU inh-2 – CCHFV vOTU protease inhibition, confirmation; actives 17% (n = 1,900); Recombinant CCHFV vOTU, Pep-AMC fluorescence; inhibition, % at 11.5 µM; shares compounds with CCHF vOTU inh-1
Numbers stand for hits; 0 = inactive; - = no result given. In the library only some 1.4% were active in any assay of this set; here they are far more common. Rule as the data show it, unless noted: active = inhibition above about 30%; inactive = the rest.

SMILES | 3CLpro inhibitor | BJeLR lethal | MazEF act | CCHF vOTU inh-1 | VHR inh abs | CCHF vOTU inh-2
COc1ccc(S(=O)(=O)N2CCC(c3nc4ccccc4o3)CC2)c(OC)c1 | - | - | - | 0 | - | -
COc1ccc(-c2csc(NC(=O)c3ccccc3NS(=O)(=O)c3ccc(F)c(F)c3)n2)cc1 | 0 | 0 | 0 | 37 | 0 | 0
CCCCCCCCN1C(=O)[C@@H](CC(=O)N2CCN(C(=O)C3CC3)CC2)C[C@@]2(C(=O)OC)C1=C[C@H](C1CCCC1)O[C@@H]2C | - | - | - | 33.0 | - | 0
O=C(O)c1cc(O)c2c(c1)[C@@H]([C@H]1c3cc(C(=O)O)cc(O)c3C(=O)c3c(O[C@@H]4O[C@H](CO)[C@@H](O)[C@H](O)[C@H]4O)cccc31)c1cccc(OC3O[C@H](CO)[C@@H](O)[C@H](O)[C@H]3O)c1C2=O (stereo partly drawn) | - | 0 | 0 | 73 | - | 33
Cc1ccccc1CN1CCCCC(NC(=O)c2cccc(F)c2)C1=O (stereo not drawn) | - | - | - | 0 | - | -
CCCc1nc2c([nH]1)c(=O)n(C)c(=O)n2C | 0 | 0 | 0 | 32.3 | 59.6 | 0
O=C(CNS(=O)(=O)c1cccs1)N1CCN(c2ncccn2)CC1 | - | - | - | 0 | - | -
CCC(=O)N1CCCC(C)(C(=O)Nc2ccc(OC(F)F)cc2)C1 (stereo not drawn) | - | - | - | 31 | - | 0
CCCc1c(-c2cccc(F)c2)ncn1Cc1ccccc1OC | - | - | - | 36.8 | - | 0
COc1ccc(C2CC3CN(C4CCCCC4)C(=O)C3N2C)cc1 (stereo not drawn) | - | - | - | 0 | - | -
Cc1[nH][nH]c(=O)c1C(c1ccc(-c2ccc(F)cc2)o1)c1c(C)[nH][nH]c1=O | 0 | 0 | 0 | 46 | 0 | 0
O=C(Nc1ccc(F)cc1)OCCN1C(=O)CCC12CCC(c1ccc(Cl)cc1)CC2 (stereo not drawn) | - | - | - | 0 | - | -
Cc1cc(C(=O)OCC(=O)NC2CCS(=O)(=O)C2)c2ccccc2n1 (stereo not drawn) | 0 | 0 | 0 | 0 | 0 | -
CCN1C(=O)/C(=C/c2ccc(C)s2)NC1=S | 0 | 0 | 0 | 31.2 | 0 | 0
CCc1c(C)nc2c(C)cccc2c1SCCC#N | 0 | 0 | 0 | 33 | 0 | 0
C[n+]1c(-c2ccccc2)c2cc(N)ccc2c2ccc(N)cc21 | 0 | 0 | 0 | 104.8 | 0 | 77.4
COc1ccc(NS(=O)(=O)c2cc([N+](=O)[O-])ccc2NN=Cc2ccccc2OCC(=O)O)cc1 | - | - | 0 | 0 | - | -
COC(=O)c1cc(-c2ccccc2)c(=O)n2c1CCC2 | - | - | - | 0 | - | -
COc1ccc(CN([C@H](CO)CC(C)C)S(=O)(=O)N(Cc2ccccc2)[C@H](CO)CC(C)C)cc1 | - | - | 0 | 34 | - | 0
CN(Cc1ccccc1)C(CNS(=O)(=O)c1ccccc1)c1ccccc1 (stereo not drawn) | - | - | 0 | 0 | - | -
CCc1c(C)sc(NC(=O)OC)c1C(=O)N1CCCCC1 | 0 | 0 | 0 | 0 | 0 | -
CC(=O)N(C1=C(N)C(=O)c2ccccc2C1=O)c1ccccc1 | 0 | 0 | 0 | 73 | - | 64
CCOC(=O)[C@]12CCCC=C1N(Cc1ccc(OC)cc1)C(=O)[C@@H]2CC(=O)NCCCOC | - | - | - | 0 | - | -
COc1ccc(OC)c2c1cc(C(=O)N[C@@H](Cc1ccccc1)C(=O)O)n2C | 0 | 0 | 0 | 0 | 0 | -
O=C1C=C(Nc2ccccc2C(=O)O)c2ccccc2C1=O | 0 | 0 | 0 | 72 | 0 | 95
SMILES | 3CLpro inhibitor | BJeLR lethal | MazEF act | CCHF vOTU inh-1 | VHR inh abs | CCHF vOTU inh-2
C[n+]1ccccc1/C=C1\Sc2ccccc2N1CCO | 0 | 0 | 0 | 0 | 0 | -
Cc1cccc(NC(=O)Nc2nc3ncccn3c2-c2ccc(F)cc2)c1 | - | - | - | 0 | - | -
CCCCCCCCN1C(=O)[C@@H](CC(=O)N2CCC(c3ccccc3)CC2)C[C@@]2(C(=O)OC)C1=C[C@H](COCc1ccccc1)O[C@@H]2C | - | - | - | 0 | - | -
O=C(COc1ccccc1)Nc1ccc(S(=O)(=O)N2CCCCCC2)cc1 | 0 | 0 | 0 | 0 | 0 | -
O=C(O)COc1ccccc1/C=N/Nc1ccc(S(=O)(=O)Nc2ccc(Cl)cc2)cc1[N+](=O)[O-] | 0 | 0 | 0 | 37 | 0 | 0
COC(=O)C1CN(Cc2ccc(F)cc2)CCS(=O)(=O)N1Cc1ccccc1 (stereo not drawn) | - | - | - | 0 | - | -
Cc1ccc2c(c1)c1c(n2CC(O)Cn2c(C)nc3ccccc32)CCCC1 (stereo not drawn) | 0 | 0 | 0 | 0 | 0 | -
